For 32 compounds, Potency results are on record in PubChem BioAssay (NCATS).

Records with an inconclusive call do not appear. A call without a number means that no potency is given here. Calls of active or inactive are those of the source. The call rests on the fitted dose curve; in most records, active means well fitted curve in the direction sought with a large enough effect; inconclusive means small, poorly fitted or top-dose-only effect, or another doubt; inactive means no such curve, though single readings can be large; an effect the other way counts as inactive or inconclusive.

A short description of the first test: qHTS assay to identify small molecule inhibitors of chordoma cells - UCH-1 (AID 1259355). Further: nearly all actives have a fitted effect of over 55% in size. The settings on record: UCH-1 chordoma viability, CellTiter-Glo, 48 h, combination, with auranofin plus four topoisomerase inhibitors; series mostly up to 46.1 µM. The gist of the method: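 Seed 800 cells per well; incubate overnight at 37 C, 5% CO2. Add test compounds (15 concentrations), then the auranofin–topoisomerase-agent combination. Incubate 48hr, add CellTiter-Glo, wait 30min, read luminescence.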
In general terms: qHTS replaces the single test concentration by a dilution series.
As to `c1ccc(-c2ccc(C(c3ccccc3)n3ccnc3)cc2)cc1` (stereo not drawn), the Potency result is “inactive”.

On to `Nc1cc(Cl)c(NC2=NCCN2)c(Cl)c1`, for which the Potency result is “inactive”.

On to `CC(C)N=C(N)/N=C(\N)Nc1ccc(Cl)cc1`, for which the Potency result is “inactive”. With `CCN(CC)CCOc1ccc(C(O)(Cc2ccc(Cl)cc2)c2ccc(C)cc2)cc1` (stereo not drawn), the Potency result was “inactive”.

Consider `O=C1CCC(c2ccc(-n3ccnc3)cc2)=NN1`, for which the Potency result was “inactive”. Turning to `CC[C@H](C)C(=O)O[C@H]1CCC=C2C=C[C@H](C)[C@H](CC[C@@H]3C[C@@H](O)CC(=O)O3)[C@H]21`, the Potency result was “inactive”.

`CC(=O)O[C@H]1C[C@@H]2CC[C@@H]3[C@H](CC[C@@]4(C)[C@H]3C[C@H]([N+]3(C)CCCCC3)[C@@H]4OC(C)=O)[C@@]2(C)C[C@@H]1[N+]1(C)CCCCC1`: the Potency result is “inactive”. As for `CN1CCCC(CC2c3ccccc3Sc3ccccc32)C1` (stereo not drawn), the Potency entry was “inactive”.

Consider `CC1(C)CCC(NC(=O)[C@@H](N)CCC(=O)O)CC1`, for which the Potency entry is “inactive”. For the compound `CCCCOc1ccc(C(=O)CCN2CCCCC2)cc1`, the Potency entry is “inactive”.

As for `NC(=O)c1cc[n+](CC2=C(C(=O)[O-])N3C(=O)[C@@H](NC(=O)Cc4cccs4)[C@H]3SC2)cc1`, the Potency result was “inactive”. Same read-out and setting: the same measure for `O=C(CCN1CCC(c2ccccc2)C1)c1ccc2c(c1)OCCO2` (stereo not drawn): “inactive”.

`CC(C)NC[C@@H](O)COc1cccc2ccccc12`: the Potency result is “inactive”.

Another test is described as follows: qHTS assay to identify small molecule inhibitors of chordoma cells - UCH-2 (AID 1259356). Particulars: UCH-2 chordoma viability, CellTiter-Glo ATP luminescence, 48 h; series mostly up to 46.1 µM.
On to `CCN(CC)C(=O)N1CCN(C)CC1`, for which the Potency result is “inactive”. Take `CC(CCc1ccccc1)NCC(O)c1ccc(O)c(C(N)=O)c1` (stereo not drawn): the Potency entry is “inactive”. For the compound `N[C@@H](Cc1cnc[nH]1)C(=O)O`, the Potency result is “inactive”.

On to `CCCCCCCCCCOCC(O)CN` (stereo not drawn), for which the Potency result was “inactive”. Regarding `O=C(COc1ccc(Cl)cc1)N1CCN(Cc2ccc3c(c2)OCO3)CC1`, the Potency entry is “inactive”. With `CC(=O)OCC(=O)NCCCOc1cccc(CN2CCCCC2)c1`, the Potency result was “inactive”. In the case of `Cc1ccc(O)c2ncccc12`, the Potency result was “inactive”. On to `N[C@H](CO)C(=O)O`, for which the Potency entry was “inactive”. For `CCCn1c(=O)[nH]c(=O)c2[nH]cnc21`, the Potency result was “inactive”.

On to `C[N+]1(CCCCC[N+]2(C)CCCC2)CCCC1`, for which the Potency result is “inactive”. For `CCCCc1nc(Cl)c(CO)n1Cc1ccc(-c2ccccc2-c2nn[nH]n2)cc1`, the Potency entry is “inactive”. Regarding `C=C1C(=C/C=C2\CCC[C@]3(C)[C@@H]([C@H](C)/C=C/[C@@H](O)C4CC4)CC[C@@H]23)C[C@@H](O)C[C@@H]1O`, the Potency result was “inactive”. Turning to `C[C@@H]1C(=O)NC2=Nc3cccc(Cl)c3CN21`, the Potency entry is “inactive”. As to `CC(C)COC(=O)OCN1C(=O)CN(CCN2CC(=O)N(COC(=O)OCC(C)C)C(=O)C2)CC1=O`, the Potency result was “inactive”. In the case of `Clc1ccc2c(c1)CCc1cccnc1C2=C1CCNCC1`, the Potency result is “inactive”. Regarding `CC(C)C[C@H]1C(=O)N2CCC[C@H]2[C@]2(O)O[C@](NC(=O)[C@@H]3C=C4c5cccc6[nH]c(Br)c(c56)C[C@H]4N(C)C3)(C(C)C)C(=O)N12`, the Potency result is “inactive”. Regarding `C[C@@H]1CN(CCCn2c3ccccc3c3ccccc32)C[C@H](C)N1`, the Potency result was “inactive”. On the same count and under the same terms, the same measure for `CCCOC(C(=O)OC1CCN(C)CC1)(c1ccccc1)c1ccccc1`: “inactive”; for `C1CCc2nnnn2CC1`: “inactive”. Regarding `c1ccc(-c2ccc(C(c3ccccc3)n3ccnc3)cc2)cc1` (stereo not drawn), the Potency result is “inactive”.

For the compound `Nc1cc(Cl)c(NC2=NCCN2)c(Cl)c1`, the Potency result was “inactive”. As to `CC(C)N=C(N)/N=C(\N)Nc1ccc(Cl)cc1`, the Potency result is “inactive”. As for `O=C1CCC(c2ccc(-n3ccnc3)cc2)=NN1`, the Potency result is “inactive”.

Turning to `CC[C@H](C)C(=O)O[C@H]1CCC=C2C=C[C@H](C)[C@H](CC[C@@H]3C[C@@H](O)CC(=O)O3)[C@H]21`, the Potency entry is “inactive”. Consider `CC(=O)O[C@H]1C[C@@H]2CC[C@@H]3[C@H](CC[C@@]4(C)[C@H]3C[C@H]([N+]3(C)CCCCC3)[C@@H]4OC(C)=O)[C@@]2(C)C[C@@H]1[N+]1(C)CCCCC1`, for which the Potency result is “inactive”.

Take `CN1CCCC(CC2c3ccccc3Sc3ccccc32)C1` (stereo not drawn): the Potency entry is “inactive”. For the compound `CC1(C)CCC(NC(=O)[C@@H](N)CCC(=O)O)CC1`, the Potency entry is “inactive”. Regarding `NC(=O)c1cc[n+](CC2=C(C(=O)[O-])N3C(=O)[C@@H](NC(=O)Cc4cccs4)[C@H]3SC2)cc1`, the Potency entry was “inactive”. As to `O=C(CCN1CCC(c2ccccc2)C1)c1ccc2c(c1)OCCO2` (stereo not drawn), the Potency entry was “inactive”. On to `CC(C)NC[C@@H](O)COc1cccc2ccccc12`, for which the Potency result is “inactive”.
